The values that follow come from ChEMBL document CHEMBL4513146, “CO-ADD screening of Karazin Kharkiv National University (Ukraine) compounds”.

Entries with a potency or affinity are not part of this list.

One experiment concerns Klebsiella pneumoniae. To be noted: Concentration 32 ug.mL-1;; ASSAY_TEST Inhibition of Bacterial Growth; detection method Absorption (OD600); MEDIA CAMHB; plate type 384well; NBS; CORNING #3640; time 18 hr.
The test system of another experiment is Candida albicans. To be noted: Concentration 32 ug.mL-1; ASSAY_TEST Inhibition of Fungal Growth; detection method Absorption (OD530).
The test system of another experiment is Cryptococcus neoformans. To be noted: Concentration 32 ug.mL-1; ASSAY_TEST Inhibition of Fungal Growth; detection method Resazurin; Absorption (OD600-OD570); plate type 384well; NBS; CORNING #3640. In general terms: Alamar Blue is a resazurin reagent that responds to reducing activity.

A word on the Inhibition: it is the drop in the measured response relative to a control, in per cent.

Regarding `CCc1ccc(N(Cc2ccccc2F)S(=O)(=O)c2cccn3c(CC)nnc23)cc1`, the Inhibition with Klebsiella pneumoniae is reported as 6.04%; in the experiment on Candida albicans it was 4.59%; with Cryptococcus neoformans, -5.13%.

Regarding `Cc1ccccc1Oc1nc2ccccc2n2c(=O)n(CC(=O)NCc3ccc4c(c3)OCO4)nc12`, the Inhibition is given as 17.68% with Klebsiella pneumoniae, 19.82% in the experiment with Candida albicans and -16.39% with Cryptococcus neoformans.

`CCOc1ccc(NC(=O)Cn2nc3c4cc(-c5ccc(Cl)cc5)nn4ccn3c2=O)cc1`: the Inhibition is listed as 10.46% in the experiment with Klebsiella pneumoniae, 5.03% in the experiment with Candida albicans and -14.66% in the experiment on Cryptococcus neoformans.

Regarding `O=c1n(Cc2cccc(C(F)(F)F)c2)nc2ccc(S(=O)(=O)N3CCCC3)cn12`, the Inhibition in the experiment on Klebsiella pneumoniae is 10.57%; with Candida albicans it was 0.2%; with Cryptococcus neoformans, -10.53%.

Regarding `CCc1nnc2c(=O)n(CC(=O)Nc3ccc(C#N)cc3)c3ccccc3n12`, the Inhibition in the experiment with Klebsiella pneumoniae is reported as 5.17%; in the experiment with Candida albicans, 10.64%; in the experiment with Cryptococcus neoformans it was -24.76%.

For `Cc1ccc2c(c1)N(C(=O)Cn1nc3ccc(S(=O)(=O)C(C)(C)C)nn3c1=O)CCO2`, the Inhibition is given as 13.78% with Klebsiella pneumoniae, 0.51% in the experiment on Candida albicans and -14.77% in the experiment with Cryptococcus neoformans.

As for `COc1ccccc1NC(=O)Cn1nc2c3cc(-c4ccc(C)c(C)c4)nn3ccn2c1=O`, the Inhibition in the experiment with Klebsiella pneumoniae is reported as 17.54%; in the experiment with Candida albicans, -1.16%; in the experiment on Cryptococcus neoformans, -22.56%.

On to `COc1ccc(N(Cc2cccc(C)c2)S(=O)(=O)c2ccc3nncn3c2)cc1`, for which the Inhibition with Klebsiella pneumoniae was -1.75%; with Candida albicans, 4.35%; in the experiment with Cryptococcus neoformans, -8.71%.

As to `CCCCOc1ccc(-c2cc3c4nnc(SCC(=O)Nc5ccccc5Cl)n4ccn3n2)cc1`, the Inhibition is 5.58% in the experiment on Klebsiella pneumoniae, 2.9% with Candida albicans and -20.67% in the experiment on Cryptococcus neoformans.

Consider `CC(C)NC(=O)Cn1nc2n(Cc3ccco3)c(=O)c3sccc3n2c1=O`, for which the values for the Inhibition in the experiment with Klebsiella pneumoniae, in the experiment with Candida albicans and in the experiment with Cryptococcus neoformans were 9.3%, 0.87% and -5.24%, respectively.
